# A selection: hits, their analogues and other compounds. The true share with any hit is near 3.4%.
# PLCg1 inh: PLC-gamma1 enzyme inhibitors, primary screen, biochemical, fluorescence, purified enzyme; fluorogenic substrate; inhibition, % at 12.2 µM; 370,000 compounds, 0.84% hits; AID 720700, 2013; in the data active = inhibition above about 9.5%
# KLK7 zymogen act: proKLK7 zymogen activators, primary screen, biochemical, fluorescence intensity; activation, % at 7 µM; AID 652039, 2013; 370,000 compounds, 0.9% hits; Kallikrein-7 (Homo sapiens), P49862; purified proKLK7, EDANS-DABCYL substrate fluorescence; 100% is mature enzyme control, 0% vehicle;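 active = activation above the mean of all tested compounds plus 3 SD, computed per campaign excluding outliers beyond control limits, cut at about 13% in these data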
# ADAM10 inh: human ADAM10 inhibitors, primary screen, biochemical, QFRET, HTS | recombinant ADAM10, EDANS/DABCYL FRET peptide cleavage, 3 h | inhibition, % at 7 µM | 370,000 compounds, 0.62% hits | AID 720582, 2013;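 active = inhibition above a per-campaign cutoff equal to the mean of compounds falling between control-based bounds plus 3 SD, cut at about 20% in these data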;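 note: 0% = DMSO wells while the 100% control is not disclosed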
# ADAM17 inh: ADAM17 inhibitors, primary screen, biochemical, QFRET. Disintegrin and metalloproteinase domain-containing protein 17 (Homo sapiens), P78536. recombinant ADAM17, EDANS/DABCYL FRET peptide cleavage. inhibition, % at 6.95 µM. 370,000 compounds, 0.83% hits;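 active = inhibition above the mean of compounds lying between control limits plus 3 SD, set per campaign, cut at about 8.5% in these data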;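 note: 0% = DMSO-only wells as the low control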
# PLC-beta3 inh: human PLC-beta3 inhibitors, primary screen, biochemical, fluorescence | Purified PLC-beta3, fluorogenic substrate | AID 720704, 2013 | 370,000 compounds, 0.18% hits | inhibition, % at 12.2 µM;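 note: 0% = median of compound wells on plate and 100% = full blocker control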
# HGIII-sPLA2 inh: human group III sPLA2 inhibitors, primary screen, biochemical, QFRET, BODIPY PC-A2 liposome substrate. QFRET BODIPY PC-A2 liposome hydrolysis, fluorescence. inhibition, % at 12.2 µM. 370,000 compounds, 0.56% hits;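 active = inhibition above mean plus 3 SD of compounds lying within the high and low control bounds, cut at about 19% in these data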;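 note: 0% = median of test compound wells and 100% = no enzyme DMSO wells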
# PLCgamma1 ctr: PLC-gamma1 enzyme inhibitors, counter-screen for PLC-beta3 inhibitor project, biochemical, fluorescence; purified PLC-gamma1, fluorogenic substrate; inhibition, % at 12.3 µM; 3,300 compounds, 3.1% hits; shares compounds with PLCg1 inh; AID 743258, 2014; in the data active = inhibition above about 9.5%
# PLCbeta3 conf: PLC-beta3 inhibitor confirmation, biochemical, fluorescence, purified enzyme. shares compounds with PLCg1 inh. fluorogenic substrate fluorescence. inhibition, % at 12.3 µM. 3,300 compounds, 1% hits. AID 743261, 2014
# The depositor's hits bear a star; i = inactive; · = no result given. Cut-off read from the data, not from the text of the source, unless noted: active = inhibition above about 11%; inactive = the rest.
SMILES,PLCg1 inh,KLK7 zymogen act,ADAM10 inh,ADAM17 inh,PLC-beta3 inh,HGIII-sPLA2 inh,PLCgamma1 ctr,PLCbeta3 conf
CC(=O)c1ccc(OCC(C)C)c(CC(C(N)=O)C(N)=O)c1,7.3,-0.2,0.3,5.0,11.9*,1.2,-6.1,0.9
C[C@H]1c2cccc(O)c2C(O)=C2C(=O)C3(O)C(O)=C(C(N)=O)C(=O)[C@@H](N(C)C)[C@@H]3[C@@H](O)[C@@H]21 (some centres not stated),-33.5,-4.7,-3.0,-5.9,-45.2,14.7,·,·
CCOc1ccc(-n2nnnc2SCC(=O)N2CCOCC2)cc1,1.2,-0.2,-19.5,0.4,-1.2,7.8,·,·
O=S(=O)(c1ccccc1)c1ccccc1/C=N\O,10.9*,-0.1,-0.5,1.8,0.6,-4.7,-4.3,-5.3
CCc1nc2ccc(C(=O)N3CCCC(C(N)=O)C3)cn2c1N(C)Cc1ccc(OC)cc1 (configuration not stated),10.1*,0.6,-3.8,5.0,0.0,-5.8,-7.9,-3.8
Cc1ccc(NC(=S)NC2CC3CCC(C2)N3Cc2ccco2)cc1C (configuration not stated),13.4*,-0.7,7.6,4.7,5.7,-5.3,-5.2,-2.0
Cc1ccc(NS(=O)(=O)N2CCOCC2)cc1,12.0*,-0.8,-20.2,-4.5,-2.3,9.2,-4.3,-1.4
CCOC(=O)N1CCN(C(=O)/C(=C\c2cccs2)NC(=O)c2cccs2)CC1,10.3*,0.8,9.5,3.0,1.1,6.0,5.7,8.2
COc1ccc(S[C@]2(C(=O)NCCCN(C)C)CC(=O)N[C@@H]2c2ccc(OC)cc2)cc1,-0.8,-0.1,-4.3,-2.2,-1.8,1.6,·,·
O=C(Nc1ccc(Oc2ccccc2)cc1)C1CCCN1S(=O)(=O)c1cccc2cccnc12 (configuration not stated),0.1,0.6,15.4,7.2,1.3,-5.3,·,·
CCc1cc(C(=O)NNC(=O)CCl)sc1C,10.6*,0.0,-5.6,-2.3,1.6,1.6,-3.3,-2.4
CN1CCN(C2=C(NS(=O)(=O)c3cccs3)C(=O)c3ccccc3C2=O)CC1,-0.1,0.5,5.4,-5.9,-21.7,2.4,·,·
CCOc1ccc(C(=O)/C=C/c2ccccc2C(F)(F)F)cc1,5.5,0.1,10.3,6.5,9.4,-8.4,·,·
Cc1cc2nc(-c3ccc[nH]c3=O)n(Cc3cccc(F)c3)c2cc1C,i,0.7,i,-457.9,i,-1.6,·,·
CC(=O)NC1CC(C)(C)N(OC(C)=O)C(C)(C)C1,10.4*,0.0,-9.1,-1.2,1.0,5.3,-8.0,-4.0
O=C(O)C1C2C=CC(C3CC23)C1C(=O)O (configuration not stated),10.1*,0.3,1.2,3.1,-1.5,1.8,-4.7,-4.0
C[C@@H]1/C=C/CC(=O)N[C@H](c2cccc(Br)c2)[C@H](C)/C=C/CC(=O)N[C@@H]1c1cccc(Br)c1,2.8,0.6,4.1,3.1,0.7,-4.8,·,·
COc1ccc(Cc2nnc(N/N=C/c3ccc(N(C)C)cc3)[nH]c2=O)cc1OC,2.0,0.5,-2.2,-4.7,-11.0,5.5,·,·
COc1cc(OC)cc(C(=O)NC2CCCN(Cc3ccc(Cl)cc3)C2)c1 (configuration not stated),-0.2,0.4,1.8,4.2,-1.5,-6.5,·,·
CCCc1[nH]n(-c2nc3ccccc3s2)c(=O)c1C=NCCCOC,11.2*,0.1,1.4,5.2,-1.8,-5.9,-5.1,-1.9
COc1ccc(C(=O)Nc2ccccc2C(=O)N2CCOCC2)cc1Br,-0.3,0.1,-0.1,-2.4,-0.4,4.9,·,·
CCOC(=O)c1c(C)[nH]c(C)c1S(=O)(=O)N(C)Cc1ccco1,10.5*,0.4,3.3,0.7,-3.0,-1.5,0.1,-4.9
CCOC(=O)[C@H]1[C@H]2COc3ccccc3[C@@H]2N2C(=O)c3cc(Br)ccc3NC(=O)[C@@]12C,4.5,0.5,13.8,5.3,5.0,4.8,·,·
O=[N+]([O-])c1ccc(COc2ccc(-c3[nH]ncc3-c3ccc(Cl)cc3)c(O)c2)cc1,0.7,-0.1,6.3,4.1,3.6,-25.7,·,·
Cc1ccc(NC(=S)N(N)CCO)cc1,11.7*,-0.4,7.2,4.2,5.4,12.3,-0.3,-1.2
SMILES,PLCg1 inh,KLK7 zymogen act,ADAM10 inh,ADAM17 inh,PLC-beta3 inh,HGIII-sPLA2 inh,PLCgamma1 ctr,PLCbeta3 conf
CCC(C(=O)OCC(=O)Nc1cccc(C(C)=O)c1)c1ccccc1 (configuration not stated),-3.1,-0.8,-6.0,-4.1,-3.6,-9.8,·,·
COc1ccc(C2=NN(C(=O)CCCC(=O)O)C(c3cn(-c4ccccc4)nc3-c3ccccc3)C2)cc1 (configuration not stated),13.8*,-0.3,7.4,6.9,7.3,-0.3,-0.6,-10.6
Cc1cc(Nc2cccc([N+](=O)[O-])c2)cc(=O)n1-c1cccc([N+](=O)[O-])c1,0.4,-0.6,4.3,-0.8,1.3,-4.8,·,·
O=C(OCCCCSc1nnc(-c2cccc3ccccc23)o1)c1ccc(F)cc1,-5.2,·,-68.4,-12.5,-8.3,-17.3,·,·
Cc1ccccc1NC(=O)Nc1ccc(C(F)(F)F)cc1,12.7*,0.8,16.6,5.7,12.0*,4.5,0.5,1.5
CC(C)(C)c1cc(=O)n(-c2ccccc2)[nH]1,27.6*,-0.2,1.0,0.0,8.8,-2.3,7.0,2.2
COc1ccc(/C=N/NC(=O)c2ccc(CSc3nc(C)cc(C)n3)cc2)cc1O,-25.7,0.2,1.8,2.2,-34.2,-27.9,·,·
CNC(C)C(=O)NC(C(=O)N1CCCC1C(=O)Nc1cccc2ncccc12)C(C)C (configuration not stated),-2.3,·,-1.2,-4.3,-3.0,2.6,·,·
COc1cccc(N2CCN(S(=O)(=O)c3cc4c(cc3Cl)NC(=O)CO4)CC2)c1,2.3,-0.4,8.5,2.8,7.3,-5.2,·,·
CN(C)C(=O)c1ccccc1Sc1ccc(Cl)cc1Cl,-2.8,0.1,-8.7,-3.3,1.2,-1.7,·,·
COc1cc(/C=N/NS(=O)(=O)c2ccc(C)c([N+](=O)[O-])c2)cc([N+](=O)[O-])c1O,1.6,-0.6,1.4,-1.1,-8.6,1.0,·,·
COc1ccc(C(c2nnnn2C(C)(C)C)N2CCN(C/C=C/c3ccccc3)CC2)cc1 (configuration not stated),11.4*,-0.6,0.1,4.8,5.4,-5.5,-3.6,-3.0
C=CCn1c(-c2csc(-c3ccc(Cl)cc3)n2)n[nH]c1=S,9.8*,0.1,13.8,2.8,7.7,2.2,-11.2,-9.9
